Results as given in PubChem BioAssay (EPA / NIEHS).
Records with an inconclusive call do not appear. The source made the active and inactive calls. How the source made its calls, unless noted: active means hit-call score of the fitted dose curve at least 0.9, where 1 is the maximum; inconclusive means response in the unintended direction; inactive means score below 0.9.

Experiments:
[1] = molecular target: human Peroxisome Proliferator-activated Receptor alpha (PPARa), PPARA (gene 5465) (UniProt Q07869); assay: ATG_PPARa_TRANS: Attagene TRANS-FACTORIAL HepG2 Assay for human Peroxisome Proliferator-activated Receptor alpha (PPARa) (AID 2283001);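 on AC50: potency for gain of reporter signal over DMSO so agonist or activator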
Chain of human Peroxisome Proliferator-activated Receptor alpha (PPARa), PPARA (gene 5465) (Q07869 whole entry, looked up): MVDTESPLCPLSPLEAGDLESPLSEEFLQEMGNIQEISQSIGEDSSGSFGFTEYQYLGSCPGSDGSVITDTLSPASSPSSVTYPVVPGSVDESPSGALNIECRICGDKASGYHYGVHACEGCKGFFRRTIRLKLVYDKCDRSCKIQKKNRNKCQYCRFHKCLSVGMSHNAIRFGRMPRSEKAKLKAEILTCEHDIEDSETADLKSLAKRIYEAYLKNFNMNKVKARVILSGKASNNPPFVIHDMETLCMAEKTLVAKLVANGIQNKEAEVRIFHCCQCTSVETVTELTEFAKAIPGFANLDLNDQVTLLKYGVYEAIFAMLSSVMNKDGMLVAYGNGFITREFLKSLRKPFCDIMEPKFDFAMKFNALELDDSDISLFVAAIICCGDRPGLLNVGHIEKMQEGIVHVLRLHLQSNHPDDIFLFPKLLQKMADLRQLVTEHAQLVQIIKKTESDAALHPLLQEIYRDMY
Summary of the method: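 HepG2, transient MRTU transfection, 24 h treatment. RT-PCR → FAM labelling → capillary electrophoresis. Fit vs DMSO, positive direction.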

[2] = read-out: Intercellular Adhesion Molecule 1 (ICAM1), ICAM1 (gene 3383); assay: BSK_3C_ICAM1: BioMAP Diversity Plus: 3C Assay for Intercellular Adhesion Molecule 1 (ICAM1) Biomarker Activity (AID 2283003; active means hit-call score of the fitted dose curve at least 0.9, where 1 is the maximum; inactive means score below 0.9); settings: primary human endothelial cells (HUVEC); actives raise or lower the signal
Summary of the method: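 ELISA readout of ICAM1 in human umbilical vein endothelial cells in the 3C system, taken 24 h post-dose. Gain or loss of signal versus DMSO was fitted in both directions, with SRB total-protein staining run in parallel.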

[3] = BSK_3C_Proliferation: Cell Proliferation Assessment in the BioMAP Diversity Plus: 3C Assay (AID 2283006; active means hit-call score of the fitted dose curve at least 0.9, where 1 is the maximum; inactive means score below 0.9); settings: primary human endothelial cells (HUVEC)
Summary of the method: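 Proliferation as total protein: sulforhodamine B (0.1%) stain of TCA-fixed subconfluent human umbilical vein endothelial cells, absorbance 560 nm, 48 h after dosing. Activity fitted in both directions against DMSO baseline.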

[4] = molecular target: Peroxisome proliferator-activated receptor gamma (Homo sapiens) (UniProt P37231); assay: ATG_PPARg_TRANS: Attagene TRANS-FACTORIAL HepG2 Assay for human Peroxisome Proliferator-activated Receptor-gamma (PPARg) (AID 2283007)
Chain of Peroxisome proliferator-activated receptor gamma (Homo sapiens) (P37231 whole entry, looked up): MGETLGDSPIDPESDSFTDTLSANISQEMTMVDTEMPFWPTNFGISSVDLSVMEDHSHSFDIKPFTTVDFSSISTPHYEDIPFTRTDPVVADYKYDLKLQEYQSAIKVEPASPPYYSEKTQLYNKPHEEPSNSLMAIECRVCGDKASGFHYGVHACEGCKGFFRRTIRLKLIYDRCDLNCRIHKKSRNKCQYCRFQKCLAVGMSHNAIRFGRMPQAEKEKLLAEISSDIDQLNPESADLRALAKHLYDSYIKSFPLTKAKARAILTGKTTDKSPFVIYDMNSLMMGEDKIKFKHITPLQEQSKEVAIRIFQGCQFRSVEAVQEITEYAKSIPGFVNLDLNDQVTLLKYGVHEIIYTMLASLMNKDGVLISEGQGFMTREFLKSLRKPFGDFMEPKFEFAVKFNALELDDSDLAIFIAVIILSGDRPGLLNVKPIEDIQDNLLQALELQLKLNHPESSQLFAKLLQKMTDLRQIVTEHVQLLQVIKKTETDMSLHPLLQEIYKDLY
Summary of the method: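 Multiplexed reporter transcription units in HepG2, 24 h dosing, reporter transcripts quantified by fluorescent RT-PCR and capillary electrophoresis. Increase over DMSO scored.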

[5] = molecular target: Retinoic acid receptor RXR-alpha (Homo sapiens) (UniProt P19793); assay: ATG_RXRa_TRANS: Attagene TRANS-FACTORIAL HepG2 Assay for human Retinoid X Receptor alpha (RXRa) (AID 2283012)
Chain of Retinoic acid receptor RXR-alpha (Homo sapiens) (P19793 whole entry, looked up, the tested form may be a part): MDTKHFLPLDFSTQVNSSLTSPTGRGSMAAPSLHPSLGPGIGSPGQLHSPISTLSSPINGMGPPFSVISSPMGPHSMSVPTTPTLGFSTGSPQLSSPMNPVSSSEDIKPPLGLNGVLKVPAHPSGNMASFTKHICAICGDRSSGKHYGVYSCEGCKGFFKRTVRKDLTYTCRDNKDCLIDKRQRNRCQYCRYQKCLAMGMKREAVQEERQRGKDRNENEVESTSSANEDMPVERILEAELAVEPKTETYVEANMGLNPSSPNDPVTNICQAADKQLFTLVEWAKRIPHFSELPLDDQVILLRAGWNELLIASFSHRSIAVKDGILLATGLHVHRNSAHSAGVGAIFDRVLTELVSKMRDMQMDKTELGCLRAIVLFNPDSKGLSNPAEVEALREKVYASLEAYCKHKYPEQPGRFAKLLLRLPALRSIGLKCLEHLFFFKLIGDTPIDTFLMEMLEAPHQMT
Summary of the method: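 TRANS format reporting activity of exogenous RXRa-Gal4 chimera in transiently transfected HepG2, 24 h exposure. Reporter transcripts quantified by RT-PCR with capillary electrophoresis, with gain of signal scored relative to DMSO.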

[6] = read-out: E-selectin (Homo sapiens) (UniProt P16581); assay: BSK_3C_Eselectin: BioMAP Diversity Plus: 3C Assay for Eselectin Biomarker Activity (AID 2283015; active means hit-call score of the fitted dose curve at least 0.9, where 1 is the maximum; inactive means score below 0.9;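 further: cell surface E-selectin protein quantified by ELISA 24 h after dosing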); settings: primary human endothelial cells (HUVEC); actives raise or lower the signal
Summary of the method: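 Human vascular endothelium from umbilical vein is exposed to test chemicals for 24 h. E-selectin levels are read by ELISA and compared with DMSO controls.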

[7] = read-out: Interleukin-1 alpha (IL1a), IL1A (gene 3552); assay: BSK_BE3C_IL1a: BioMAP Diversity Plus: BE3C Assay for Interleukin-1 alpha (IL1a) Biomarker Activity (AID 2283016; active means hit-call score of the fitted dose curve at least 0.9, where 1 is the maximum; inactive means score below 0.9); settings: primary human bronchial epithelial cells; actives raise or lower the signal
Summary of the method: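 IL-1a measured by ELISA after 24 h treatment of human primary bronchial epithelial cells, with gain or loss of signal fitted versus DMSO. Parallel cultures stained with SRB gauge overt cytotoxicity.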

[8] = read-out: Monocyte Chemoattractant Protein-1 (MCP1), CCL2 (gene 6347); assay: BSK_3C_MCP1: BioMAP Diversity Plus: 3C Assay for Monocyte Chemoattractant Protein-1 (MCP1) Biomarker Activity (AID 2283017; active means hit-call score of the fitted dose curve at least 0.9, where 1 is the maximum; inactive means score below 0.9); settings: primary human endothelial cells (HUVEC); actives raise or lower the signal
Summary of the method: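 Endothelial cells from human umbilical vein are dosed with chemical, cultured 24 h, then assayed for MCP-1 by ELISA; both increases and decreases are modelled against DMSO controls.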

[9] = read-out: Monocyte Chemoattractant Protein-1 (MCP1), CCL2 (gene 6347); assay: BSK_4H_MCP1: BioMAP Diversity Plus: 4H Assay for Monocyte Chemoattractant Protein-1 (MCP1) Biomarker Activity (AID 2283018; active means hit-call score of the fitted dose curve at least 0.9, where 1 is the maximum; inactive means score below 0.9); settings: primary human endothelial cells (HUVEC); actives raise or lower the signal
Summary of the method: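 ELISA of MCP-1 (CCL2) 24 h after chemical dosing of HUVEC in the BioMAP 4H system. Gain or loss versus DMSO fitted; parallel SRB staining (560 nm) tracked overt cytotoxicity.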

[10] = read-out: Human Leukocyte Antigen - DR isotype (HLADR), HLA-DRA (gene 3122); assay: BSK_3C_HLADR: BioMAP Diversity Plus: 3C Assay for Human Leukocyte Antigen - DR isotype (HLADR) Biomarker Activity (AID 2283019; active means hit-call score of the fitted dose curve at least 0.9, where 1 is the maximum; inactive means score below 0.9;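 further: ELISA of cell-surface HLA-DR on HUVEC 24 h after dosing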); settings: primary human endothelial cells (HUVEC); actives raise or lower the signal
Summary of the method: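 Endothelial cells from human umbilical vein are treated with test chemical; after 24 h, HLA-DR levels are measured by ELISA. Data are fitted in both directions using DMSO as the baseline.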

[11] = read-out: Interleukin-8 (IL8), CXCL8 (gene 3576); assay: BSK_3C_IL8: BioMAP Diversity Plus: 3C Assay for Interleukin-8 (IL8) Biomarker Activity (AID 2283020; active means hit-call score of the fitted dose curve at least 0.9, where 1 is the maximum; inactive means score below 0.9); settings: primary human endothelial cells (HUVEC); actives raise or lower the signal
Summary of the method: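 IL-8 was measured by ELISA in HUVEC cultures 24 h after chemical dosing, with gain or loss of signal fitted relative to DMSO. Parallel SRB total-protein staining tracked overt cytotoxicity.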

[12] = molecular target: human Peroxisome Proliferator-activated Receptor delta (PPARd), PPARD (gene 5467) (UniProt Q03181); assay: ATG_PPARd_TRANS: Attagene TRANS-FACTORIAL HepG2 Assay for human Peroxisome Proliferator-activated Receptor delta (PPARd) (AID 2283002)
Chain of human Peroxisome Proliferator-activated Receptor delta (PPARd), PPARD (gene 5467) (Q03181 whole entry, looked up, the tested form may be a part): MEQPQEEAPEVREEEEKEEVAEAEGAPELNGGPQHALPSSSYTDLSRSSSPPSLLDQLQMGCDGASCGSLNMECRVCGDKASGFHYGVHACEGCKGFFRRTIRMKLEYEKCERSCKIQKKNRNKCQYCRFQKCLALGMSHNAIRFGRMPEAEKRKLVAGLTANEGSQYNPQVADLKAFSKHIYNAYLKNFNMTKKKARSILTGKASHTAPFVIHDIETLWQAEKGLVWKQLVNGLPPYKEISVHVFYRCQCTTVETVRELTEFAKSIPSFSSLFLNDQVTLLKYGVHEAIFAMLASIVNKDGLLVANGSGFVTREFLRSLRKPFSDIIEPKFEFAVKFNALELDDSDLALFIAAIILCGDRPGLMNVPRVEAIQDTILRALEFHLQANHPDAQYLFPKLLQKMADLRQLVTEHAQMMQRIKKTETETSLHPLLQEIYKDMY
Summary of the method: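 Fluorescence from capillary electrophoresis of labelled RT-PCR reporter fragments gives the signal; DMSO sets baseline. Cells: HepG2 transiently carrying GAL4-UAS reporter units plus chimeric nuclear receptor-Gal4 proteins, exposed to chemicals for 24 h.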

[13] = molecular target: human RAR-related Orphan Receptor gamma (RORg), RORC (gene 6097) (UniProt P51449); assay: ATG_RORg_TRANS: Attagene TRANS-FACTORIAL HepG2 Assay for human RAR-related Orphan Receptor gamma (RORg) (AID 2283011)
Chain of human RAR-related Orphan Receptor gamma (RORg), RORC (gene 6097) (P51449 whole entry, looked up, the tested form may be a part): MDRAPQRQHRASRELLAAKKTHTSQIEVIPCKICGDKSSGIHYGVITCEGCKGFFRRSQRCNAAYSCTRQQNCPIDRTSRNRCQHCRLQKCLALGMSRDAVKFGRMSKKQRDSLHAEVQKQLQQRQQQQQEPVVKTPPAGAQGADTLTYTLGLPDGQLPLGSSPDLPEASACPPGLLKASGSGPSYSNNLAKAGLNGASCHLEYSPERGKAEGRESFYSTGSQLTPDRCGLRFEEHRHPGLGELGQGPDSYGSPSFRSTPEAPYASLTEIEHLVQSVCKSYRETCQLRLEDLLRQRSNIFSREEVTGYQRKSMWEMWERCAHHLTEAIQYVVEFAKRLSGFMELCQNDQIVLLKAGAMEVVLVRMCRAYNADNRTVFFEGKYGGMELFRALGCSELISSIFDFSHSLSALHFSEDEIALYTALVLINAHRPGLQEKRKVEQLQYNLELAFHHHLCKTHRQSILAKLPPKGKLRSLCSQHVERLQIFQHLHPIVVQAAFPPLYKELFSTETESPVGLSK
Summary of the method: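 Activity is scored as increase in GAL4-UAS reporter mRNA over DMSO, detected by fluorescent RT-PCR and capillary electrophoresis in HepG2 cells transiently expressing a RORg-Gal4 chimera, 24 h after dosing.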

[14] = molecular target: human Retinoid X Receptor beta (RXRb), RXRB (gene 6257) (UniProt P28702); assay: ATG_RXRb_TRANS: Attagene TRANS-FACTORIAL HepG2 Assay for human Retinoid X Receptor beta (RXRb) (AID 2283013)
Chain of human Retinoid X Receptor beta (RXRb), RXRB (gene 6257) (P28702 whole entry, looked up, the tested form may be a part): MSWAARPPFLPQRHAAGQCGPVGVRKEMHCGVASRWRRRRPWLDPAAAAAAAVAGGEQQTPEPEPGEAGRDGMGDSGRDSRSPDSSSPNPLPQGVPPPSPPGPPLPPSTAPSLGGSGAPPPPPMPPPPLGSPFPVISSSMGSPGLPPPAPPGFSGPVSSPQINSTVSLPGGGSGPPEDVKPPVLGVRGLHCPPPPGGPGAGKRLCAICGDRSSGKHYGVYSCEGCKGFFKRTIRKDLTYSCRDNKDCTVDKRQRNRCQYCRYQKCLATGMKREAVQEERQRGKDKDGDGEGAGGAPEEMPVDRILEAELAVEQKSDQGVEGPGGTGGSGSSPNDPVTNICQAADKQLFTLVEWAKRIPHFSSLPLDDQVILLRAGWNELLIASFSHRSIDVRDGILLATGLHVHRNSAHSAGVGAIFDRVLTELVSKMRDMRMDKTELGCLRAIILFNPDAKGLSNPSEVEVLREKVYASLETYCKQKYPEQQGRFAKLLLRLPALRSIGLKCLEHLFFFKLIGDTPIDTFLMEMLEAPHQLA
Summary of the method: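 Readout is reporter transcript induction after 24 h dosing. It is measured by RT-PCR of total RNA followed by fluorescent capillary electrophoresis. HepG2 liver cells carry transfected multiple reporter units driven by an exogenous RXRb-Gal4 fusion; activity is relative to DMSO.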

[15] = molecular target: human Thyroid Receptor alpha (THRa1), THRA (gene 7067) (UniProt P10827); assay: ATG_THRa1_TRANS: Attagene TRANS-FACTORIAL HepG2 Assay for human Thyroid Receptor alpha (THRa1) (AID 2283014)
Chain of human Thyroid Receptor alpha (THRa1), THRA (gene 7067) (P10827 whole entry, looked up, the tested form may be a part): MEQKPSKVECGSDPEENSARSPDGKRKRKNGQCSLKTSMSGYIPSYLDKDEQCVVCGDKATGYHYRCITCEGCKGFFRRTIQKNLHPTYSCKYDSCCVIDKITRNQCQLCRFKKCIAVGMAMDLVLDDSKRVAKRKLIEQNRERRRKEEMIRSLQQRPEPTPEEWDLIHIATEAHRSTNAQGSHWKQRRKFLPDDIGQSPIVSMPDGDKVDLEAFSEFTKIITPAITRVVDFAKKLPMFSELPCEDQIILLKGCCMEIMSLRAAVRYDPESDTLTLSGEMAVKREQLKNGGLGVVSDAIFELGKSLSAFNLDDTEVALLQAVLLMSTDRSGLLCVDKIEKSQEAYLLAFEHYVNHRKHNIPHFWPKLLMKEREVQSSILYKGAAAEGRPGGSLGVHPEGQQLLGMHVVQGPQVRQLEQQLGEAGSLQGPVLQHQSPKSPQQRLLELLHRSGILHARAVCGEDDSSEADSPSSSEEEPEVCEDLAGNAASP
Summary of the method: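 First, HepG2 cells receive multiple GAL4-UAS reporter units and the chimeric receptor. They are then dosed for 24 h, after which RNA is reverse-transcribed, amplified, labelled, HpaI-cut and sized by capillary electrophoresis; gain relative to DMSO is scored.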

[16] = molecular target: human Retinoic Acid Receptor gamma (RARg), RARG (gene 5916) (UniProt P13631); assay: ATG_RARg_TRANS: Attagene TRANS-FACTORIAL HepG2 Assay for human Retinoic Acid Receptor gamma (RARg) (AID 2283009)
Summary of the method: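 Transactivation of exogenous RARg-Gal4 fusion measured as reporter transcript induction after 24 h in transfected HepG2 cells. RNA reverse-transcribed, amplified, fluorescently labeled and resolved by capillary electrophoresis; increase relative to DMSO.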

[17] = molecular target: human RAR-related Orphan Receptor beta (RORb), RORB (gene 6096) (UniProt Q92753); assay: ATG_RORb_TRANS: Attagene TRANS-FACTORIAL HepG2 Assay for human RAR-related Orphan Receptor beta (RORb) (AID 2283010)
Chain of human RAR-related Orphan Receptor beta (RORb), RORB (gene 6096) (Q92753 whole entry, looked up, the tested form may be a part): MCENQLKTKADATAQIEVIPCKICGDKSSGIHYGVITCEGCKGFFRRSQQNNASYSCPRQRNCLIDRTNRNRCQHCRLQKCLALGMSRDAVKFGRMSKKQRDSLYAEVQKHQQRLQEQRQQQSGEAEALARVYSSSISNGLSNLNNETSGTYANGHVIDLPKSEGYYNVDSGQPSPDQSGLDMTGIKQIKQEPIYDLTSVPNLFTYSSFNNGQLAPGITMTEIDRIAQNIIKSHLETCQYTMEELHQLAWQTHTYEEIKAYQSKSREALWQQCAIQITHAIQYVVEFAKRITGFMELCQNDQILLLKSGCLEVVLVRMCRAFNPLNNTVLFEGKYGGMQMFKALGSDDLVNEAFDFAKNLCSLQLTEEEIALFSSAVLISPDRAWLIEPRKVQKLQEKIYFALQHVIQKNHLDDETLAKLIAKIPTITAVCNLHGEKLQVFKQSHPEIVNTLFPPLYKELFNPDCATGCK
Summary of the method: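 Read-out is reporter mRNA induction, quantified by RT-PCR with fluorescent capillary electrophoresis, 24 h post-dose in transiently transfected HepG2 expressing exogenous NR-Gal4 chimera. Activity fitted upward versus DMSO.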

[18] = molecular target: Nuclear receptor subfamily 1 group I member 2 (Homo sapiens) (UniProt O75469); assay: ATG_PXR_TRANS: Attagene TRANS-FACTORIAL HepG2 Assay for human Pregnane X Receptor (PXR) (AID 2283008)
Chain of Nuclear receptor subfamily 1 group I member 2 (Homo sapiens) (O75469 whole entry, looked up, the tested form may be a part): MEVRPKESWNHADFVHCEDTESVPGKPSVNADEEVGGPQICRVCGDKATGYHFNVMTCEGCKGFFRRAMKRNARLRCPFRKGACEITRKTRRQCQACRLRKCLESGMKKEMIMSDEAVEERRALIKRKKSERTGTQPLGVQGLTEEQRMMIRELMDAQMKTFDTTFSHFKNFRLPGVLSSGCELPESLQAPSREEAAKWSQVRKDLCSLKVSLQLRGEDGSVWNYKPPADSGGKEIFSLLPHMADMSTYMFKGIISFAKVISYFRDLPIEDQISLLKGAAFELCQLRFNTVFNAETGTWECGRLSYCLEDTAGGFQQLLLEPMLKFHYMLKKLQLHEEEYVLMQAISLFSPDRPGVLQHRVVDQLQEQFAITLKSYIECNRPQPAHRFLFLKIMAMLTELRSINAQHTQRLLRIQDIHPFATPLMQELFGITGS
Summary of the method: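 HepG2 transfected (FuGene 6) with GAL4-UAS reporter units + PXR-Gal4 chimera; dosed 24 h. Total RNA → oligo(dT) RT → PCR → 6-FAM primer extension → HpaI cut → CE. Gain-of-signal vs DMSO.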

[19] = molecular target: human Retinoic Acid Receptor beta (RARb), RARB (gene 5915) (UniProt P10826); assay: ATG_RARb_TRANS: Attagene TRANS-FACTORIAL HepG2 Assay for human Retinoic Acid Receptor beta (AID 2283004)
Summary of the method: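 HepG2, transient MRTU transfection, NR–Gal4 chimera, 24 h treatment; RT-PCR plus CE fluorescence detection of reporter mRNA; gain of signal vs DMSO.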

[20] = molecular target: Retinoic acid receptor alpha (Homo sapiens) (UniProt P10276); assay: ATG_RARa_TRANS: Attagene TRANS-FACTORIAL HepG2 Assay for human Retinoic Acid Receptor alpha (RARa) (AID 2283005)
Summary of the method: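 HepG2 transiently transfected with multiplex GAL4-UAS reporter units including a human RARa–GAL4 chimera; 24 h compound exposure. Reporter mRNA quantified by RT-PCR, 6-FAM labeling and capillary electrophoresis; gain of signal versus DMSO.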

Measured: AC50

Chain of E-selectin (Homo sapiens) (P16581 whole entry, looked up): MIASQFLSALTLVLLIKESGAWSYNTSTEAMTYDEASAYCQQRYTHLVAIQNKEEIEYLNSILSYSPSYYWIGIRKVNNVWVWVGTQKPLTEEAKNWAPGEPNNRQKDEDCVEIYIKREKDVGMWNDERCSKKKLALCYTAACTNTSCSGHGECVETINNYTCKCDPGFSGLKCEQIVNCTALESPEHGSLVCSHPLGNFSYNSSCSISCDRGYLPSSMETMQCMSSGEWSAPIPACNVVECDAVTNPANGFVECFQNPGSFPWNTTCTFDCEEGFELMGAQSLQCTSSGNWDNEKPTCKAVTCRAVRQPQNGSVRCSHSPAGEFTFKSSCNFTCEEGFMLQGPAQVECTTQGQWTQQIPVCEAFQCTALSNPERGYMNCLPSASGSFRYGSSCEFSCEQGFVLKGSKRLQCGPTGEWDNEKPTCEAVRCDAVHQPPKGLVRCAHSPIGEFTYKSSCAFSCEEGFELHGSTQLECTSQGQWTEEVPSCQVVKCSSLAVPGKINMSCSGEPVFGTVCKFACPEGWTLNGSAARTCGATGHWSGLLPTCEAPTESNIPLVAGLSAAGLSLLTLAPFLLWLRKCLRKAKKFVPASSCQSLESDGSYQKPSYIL

CN1C(=O)N(C)C(O)C1O (stereo not drawn)
inactive: [1] | [2] | [3] | [4] | [5] | [6] | [7] | [8] | [9] | [10] | [11]

COCCCOCCCOC
inactive: [1] | [12] | [13] | [14]

CCCCCCCC/C=C\CCCCCCCC(=O)OCCO
inactive: [12] | [5]
active: [1] 8.71 µM | [4] 4.78 µM | [14] 17.7 µM

Cc1cccc(N(C)C(=S)Oc2ccc3ccccc3c2)c1
inactive: [1] | [12] | [5] | [15]
active: [4] 2.88 µM | [14] 32.6 µM

N#[N+]c1ccc2c(S(=O)(=O)[O-])cccc2c1O
not listed: [4] | [12] | [13] | [18] | [19] | [20]
inactive: all other assays above

CCC(C)C=O (stereo not drawn)
inactive: [1] | [12] | [18] | [17] | [13] | [5]

CCOC(=O)Cc1cccc2ccccc12
active: [4] 44.5 µM | [14] 89.4 µM
inactive: [1] | [19] | [20] | [5] | [15]
